# Reference: PubChem BioAssay AID1645856 (Buhrlage Lab, Dana-Farber Cancer Institute and Novartis …, 2021)
# Among all 47,000 compounds or so, about 510 (1.1%) were called active. Only a selection was taken, and actives are over-represented in it overall. Unmarked numbers belong to inactive results. Cut-off read from the data, not from the text of the source: active = inhibition above about 30%; inactive = the rest.
# Target: Ubiquitin carboxyl-terminal hydrolase 10 (Homo sapiens) (UniProt Q14694)
# Test: inhibitors of human USP10 deubiquitinase (AID 1645856)
# Settings: purified USP10, Ub-rhodamine fluorescence, 60 min; at 20 µM; active compounds read high
# Chain of Ubiquitin carboxyl-terminal hydrolase 10 (Homo sapiens) (Q14694 whole entry, looked up): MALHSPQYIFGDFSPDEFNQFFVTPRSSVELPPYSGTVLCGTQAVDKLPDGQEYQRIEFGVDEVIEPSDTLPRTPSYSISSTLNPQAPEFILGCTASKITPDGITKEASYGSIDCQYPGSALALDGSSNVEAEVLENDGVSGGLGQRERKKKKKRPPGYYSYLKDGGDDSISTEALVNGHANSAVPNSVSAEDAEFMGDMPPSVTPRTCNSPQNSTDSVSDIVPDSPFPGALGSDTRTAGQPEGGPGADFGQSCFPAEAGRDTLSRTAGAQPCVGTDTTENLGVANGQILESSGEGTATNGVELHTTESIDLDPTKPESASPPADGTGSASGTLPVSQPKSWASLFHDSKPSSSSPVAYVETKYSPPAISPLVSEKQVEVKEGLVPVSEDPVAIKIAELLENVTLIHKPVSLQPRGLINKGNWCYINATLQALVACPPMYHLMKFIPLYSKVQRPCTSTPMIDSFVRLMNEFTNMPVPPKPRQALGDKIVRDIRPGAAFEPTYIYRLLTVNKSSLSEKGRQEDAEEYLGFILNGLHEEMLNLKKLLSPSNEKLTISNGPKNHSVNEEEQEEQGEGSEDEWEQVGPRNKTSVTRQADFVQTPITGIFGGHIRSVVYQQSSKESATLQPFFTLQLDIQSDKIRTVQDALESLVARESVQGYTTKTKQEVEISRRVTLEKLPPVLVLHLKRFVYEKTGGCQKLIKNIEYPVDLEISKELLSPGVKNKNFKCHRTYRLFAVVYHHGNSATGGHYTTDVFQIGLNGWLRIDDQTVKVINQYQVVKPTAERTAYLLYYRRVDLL
row,SMILES,inhibition
1,CCOC(=O)N1CCN(Cc2nc3ccc([N+](=O)[O-])cc3c(=O)n2-c2cccc(OC)c2)CC1,-1.3%
2,CC(C)NC(=O)c1cc(-c2cnc(-c3ccnn3C)nc2)cn1CC1CC1,-0.689%
3,Fc1ccccc1CSc1nnc(C2CCNCC2)o1,-2.32%
4,Cc1cccc(Nc2nc(N3CCOCC3)nc3c2cnn3C)c1,-3.81%
5,COc1ccc(N2CC(c3nnc(NC(=O)CCc4ccccc4)s3)CC2=O)cc1 (stereo not given),30.4% (active)
6,CCc1cccc(C)c1NC(=O)CSc1nc2c(c(=O)[nH]1)CCCC2,0.855%
7,CCN1CCN(Cc2nc(-c3ccc(N4CCCCC4)nc3)no2)CC1,0.502%
8,COc1cccc(NC(=O)C(Sc2cccc(NC(=O)c3ccccc3F)c2)c2ccccc2)c1 (stereo not given),32.4% (active)
9,CSc1ncnc2c1sc1nc(-c3ccccc3)c3c(c12)CC(C)(C)OC3,0.0174%
10,O=C1c2ccccc2C2c3[nH]c4ccccc4c3C(c3ccc(F)cc3)CN12 (stereo not given),-4.15%
11,CS(=O)(=O)c1ccc(-n2cc(-c3ccncn3)cn2)cc1,-1.57%
12,CCOC(=O)C1CCN(C(=O)c2cnc(Nc3ccc(C)c(Cl)c3)c3ccccc23)CC1,6.16%
13,Cn1c(=O)c2c3c(cnc2n(C)c1=O)C(=O)CC(c1ccccc1)C3 (stereo not given),-1.08%
14,C=C1CCC2[C@](C)(CCC[C@]2(C)C(=O)OC)[C@H]1CCc1ccoc1/C=C/C(=O)O (stereo not given in full),46.4% (active)
15,COc1ccc(NC(=O)CC2C(=O)NCCN2C(=O)Nc2ccc(F)cc2)cc1 (stereo not given),-0.861%
16,CNC(=O)C1CN(C(=O)c2ccccc2F)CC12CCCC2 (stereo not given),-0.0522%
17,COc1ccc(Nc2cc(C(=O)N3CCC4(CC3)OCCO4)c3ccccc3n2)cc1,-0.645%
18,CS(=O)(=O)N1Cc2ccccc2OC2(CCCNC2)C1 (stereo not given),-0.607%
19,c1ccc(OCCn2nc(C3CCN(C4CCOCC4)CC3)c3nccnc32)cc1,-0.0392%
20,COc1ccc(C(=O)N(c2ccccn2)c2ccccn2)cc1OC,-0.245%
21,COc1ccc(NC(=O)CSc2cn(CC(=O)N3CCCC3)c3ccccc23)cc1,1.6%
22,C=C1CCC2[C@](C)(CCC[C@]2(C)C(=O)OC)[C@H]1CCc1ccoc1C[N+](C)(C)Cc1ccccc1 (stereo not given in full),-1.66%
23,COc1cc(Cl)c(C)cc1Nc1ncnc2sccc12,-4.4%
24,Cn1c(C2CCN(C(=O)Nc3ccc4c(c3)CCC4)C2)nc2cccnc21 (stereo not given),-0.116%
25,COCCNC(=O)c1cccc(C2CCCN(C(=O)Nc3ccccc3)C2)c1 (stereo not given),6.54%
26,O=C1NCCCn2cc(S(=O)(=O)NCc3ccc4c(c3)OCO4)cc21,-0.173%
27,CC(=O)N1CCc2cc(C(O)CN3CCN(c4ccccc4)CC3)ccc21 (stereo not given),1.48%
28,O=C(CN1CCCN(c2cc(-c3ccc(N4CCOCC4)cc3)ncn2)CC1)N1CCOCC1,-2.74%

row,SMILES,inhibition
1,COc1cccc(CCN2CCOc3nc4c(C)cccc4cc3C2)c1OC,1.85%
2,O=C(c1ccccc1)c1ccc(NC2CCCc3ccccc32)c([N+](=O)[O-])c1 (stereo not given),-3.29%
3,CCc1nnc(CN2CCC(C3CCCCCN3C(=O)NC(C)C)CC2)o1 (stereo not given),-4.07%
4,Cc1cccc(CNC(=O)C2CCc3nc(N4CCOCC4)ncc3C2)c1 (stereo not given),-3.24%
5,Cc1c(-c2nn3c(-c4ccco4)nnc3s2)cccc1[N+](=O)[O-],50.9% (active)
6,Cc1ncccc1Oc1nccnc1C1CCNCC1,0.116%
7,COc1ccc(NS(=O)(=O)c2cc(NC(=O)COc3ccccc3F)ccc2OC)cc1,3.65%
8,Cc1ccc(N2CC(c3nnc(NC(=O)CCCc4ccccc4)s3)CC2=O)cc1 (stereo not given),8.86%
9,COC(=O)C1CCN(C(=O)CC[C@H]2CNC(=O)[C@@H]3[C@@H](CCN3Cc3ccc(C)cc3)N2C)CC1,1.61%
10,N#Cc1ccc(NC(=O)Nc2cccn(Cc3ccccc3F)c2=O)cc1,42.6% (active)
11,Cc1cc(=O)n(CC(=O)NCc2ccccc2)c(N2CCCC2)n1,-2.48%
12,CC(C)n1c(C2CCN(C(=O)Nc3ccc4c(c3)CCC4)C2)nc2ccncc21 (stereo not given),2.17%
13,CC(C)CC1NC(=O)C2(CCN(C(=O)Nc3ccc(Cl)c(Cl)c3)CC2)NC1=O (stereo not given),1.3%
14,Cc1ccc(C2c3[nH]c4ccccc4c3C[C@H]3C(=O)N(c4ccccc4C(=O)NC4CCCCC4)C(=O)N23)cc1 (stereo not given in full),-9.46%
15,Cc1ccc(S(=O)(=O)N2CCC(c3nc(C(=O)N(C)C)c(C)o3)CC2)cc1C,-0.0972%
16,O=C1CC(c2ccc(OCc3ccccc3)cc2)c2sccc2N1 (stereo not given),2.63%
17,O=C(NCc1ccco1)N1CCC2(CC1)Nc1ccccc1-n1cccc12,0.0863%
18,CC(C)Cn1cnc2nc(CSc3ccccc3NC(=O)Nc3ccccc3)cc(=O)n21,2.5%
19,O=C(c1ncccn1)N1CCCCC1c1ncc(Cc2cccc(F)c2)o1 (stereo not given),0.0694%
20,CNC(=O)N1C[C@H]2C[C@H](C(=O)Nc3ccc4c(c3)OCO4)[C@@H](C1)O2,-1.52%
21,Cn1c(N2CCN(C(=O)c3ccc(F)cc3)CC2)cc(=O)n(C)c1=O,-3.62%
22,Cc1ccc(NC(=O)Cc2sc(Nc3ccc(C)cc3)nc2O)cc1,25.6%
23,COc1ccc(C(O)Cc2nc3ccccc3n2Cc2ccc(Cl)cc2)cc1 (stereo not given),1.15%
24,O=C(Nc1cccc(Cl)c1)N(Cc1ccccc1)CC1CC=CCC1 (stereo not given),16.3%
25,COC(=O)COc1cccc2c(=O)n(CC(=O)N3CCc4ccccc43)ccc12,2.69%
26,CCOc1ccc2c(c1)c(=O)c(C(=O)c1ccccc1)cn2CC(=O)Nc1ccc(OC)cc1,59.7% (active)
27,Cc1cccc(-c2nnc(-c3cccc(S(=O)(=O)N4CCCC4)c3)o2)c1,3.94%
